Experimental findings from PubChem BioAssay are described below.

The target in the assay is Follistatin-related protein 3 (Homo sapiens) (UniProt O95633). Briefly: compounds binding follistatin-related protein 3 – biochemical, small-molecule microarray, 635 nm fluorescence, primary screen (AID 1105).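 Further: score merges emission near 667 nm and signal to noise per printed spot across three slides.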 The note with it: FSTL3 binding, higher = more signal.
Follistatin-related protein 3 (Homo sapiens), sequence (O95633 whole entry, looked up): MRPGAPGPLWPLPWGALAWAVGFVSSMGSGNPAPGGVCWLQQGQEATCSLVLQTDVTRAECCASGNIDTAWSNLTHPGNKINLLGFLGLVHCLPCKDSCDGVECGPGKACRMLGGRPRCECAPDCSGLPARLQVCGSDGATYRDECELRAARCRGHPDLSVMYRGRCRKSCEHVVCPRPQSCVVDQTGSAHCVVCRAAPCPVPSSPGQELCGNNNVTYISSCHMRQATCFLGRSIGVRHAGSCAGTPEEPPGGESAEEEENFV
As to `COCCOC(=O)N1C(=O)[C@@]2(c3cc(C#CC4=CCCCC4)ccc31)[C@H](C(N)=O)[C@H]1C(=O)O[C@H](c3ccccc3)[C@H](c3ccccc3)N1[C@@H]2c1ccccc1OCCO`, the composite z-score was 0.733.

Regarding `O=C1NC(=O)C2C1C=CC(C(O)c1ccco1)N2Nc1ccccn1` (stereo unspecified), the composite z-score was -0.374.

The compound `CCCCN1CC=CC23O[C@@H]4/C=C\CCC(C)OC(=O)C4[C@H]2C(=O)N(C(CO)C(C)C)[C@@H]3C1=O` (stereo partly specified) yielded a composite z-score of 0.167.

As to `CC=CC(O)C1C=CC2C(=O)N(c3ccccc3)C(=O)C2N1Nc1ccccc1F` (stereo unspecified), the composite z-score was -0.0808.

`COc1ccccc1CN1C(=O)c2ccccc2[C@](Cc2ccccc2I)(C(=O)NCC(F)(F)F)[C@@H]1c1ccc(CO)cc1`: the composite z-score is 1.1.

Consider `O=C1NC(=O)C2C1C=CC(C(O)c1c(F)cccc1Cl)N2Nc1ccc(Cl)cc1Cl` (stereo unspecified), for which the composite z-score worked out at 0.0256.

In turn, `COC(=O)[C@@]1(Cc2ccccc2)[C@H]2c3cc(C(=O)N(C)C)n(CCc4ccc(O)c(OC)c4)c3C[C@H]2CN1C(=O)c1ccccc1` yielded a composite z-score of 0.37.

As for `CCCNC(=O)[C@@H]1c2ccccc2C(=O)N(C(C)C)[C@H]1c1ccc(CO)cc1`, the composite z-score is -0.961.

As to `[N-]=[N+]=Nc1ccccc1[C@H]1OC(c2ccc(OCCCO)cc2)=N[C@@]1(Cc1ccccc1)C(=O)N1CCCCC1`, the composite z-score stood at 1.11.

For `C=CCC(OC(C)=O)[C@@H]1[C@@H](N(Cc2cccc3ccccc23)C(=O)Cc2ccc(F)cc2)c2cc(OCCCO)ccc2N1C(=O)c1ccc2ccccc2n1` (stereo partly specified), the composite z-score was -0.159.

Regarding `C[N+](C)(C)CCCC[C@@H]1NC(=O)[C@H]2C[C@@H](C(=O)NCCCCCCN)[C@@H](c3ccc(O)cc3)N2C1=O`, the composite z-score is -0.0878.

`C=C(CCCC)/C(=C/C[C@@H](OC(=O)c1ccncc1)c1ccccc1OCCO)c1cnc2ccccc2c1` returned a composite z-score of 1.33.

In the case of `O=C1c2ccccc2[C@](Cc2ccccc2I)(C(=O)NCC(F)(F)F)[C@H](c2ccc(CO)cc2)N1C1CCCCC1`, the composite z-score turned out to be 0.66.

For the compound `CC(C)N1C(=O)C[C@@](C(=O)NCCCN(C)C)(c2ccc([N+](=O)[O-])cc2)[C@H]1c1ccc(CO)cc1`, the composite z-score was -0.309.

As for `C=C[C@@H](COC(C)=O)N(C(=O)OC(C)(C)C)S(=O)(=O)c1ccc(Br)cc1`, the composite z-score worked out at 1.45.

Regarding `CC1CC/C=C\[C@H]2OC34C=CCN(c5ccc(Cl)cc5)C(=O)[C@H]3N(CCCCCO)C(=O)[C@]4(C)C2C(=O)O1` (stereo partly specified), the composite z-score was -0.888.

`O=C1O[C@H](c2ccccc2)[C@H](c2ccccc2)N2[C@H]1[C@@H](C(=O)Nc1nc3ccccc3s1)[C@]1(C(=O)Nc3ccc(C#CCCO)cc31)[C@H]2c1ccc(O)cc1` yielded a composite z-score of 0.763.

Regarding `COCCOC(=O)N1C(=O)[C@@]2(c3cc(C#CC4(O)CCCCCC4)ccc31)[C@H](c1ccc(O)cc1)N1[C@H](c3ccccc3)[C@H](c3ccccc3)OC(=O)[C@H]1[C@@H]2C(=O)NC[C@H](O)c1ccccc1`, the composite z-score is 0.936.

`O=C1O[C@@H](c2ccccc2)[C@@H](c2ccccc2)N2[C@@H](c3ccccc3OCCO)[C@]3(C(=O)Nc4ccc(C#CCCO)cc43)[C@@H](C(=O)N3CCCCCCC3)[C@H]12` displayed a composite z-score of 1.78.

In turn, `COc1ccc([Si](C)(C)[C@@H]2[C@@H](CCO)O[C@]3(C(=O)N(Cc4ccc(N5CCCCC5=O)cc4)c4ccccc43)[C@H]2C)cc1` returned a composite z-score of 0.87.

For the compound `O=C(NCC(F)(F)F)[C@@H]1c2ccccc2C(=O)N(Cc2cc(F)cc(C(F)(F)F)c2)[C@H]1c1ccc(CO)cc1`, the composite z-score was -1.29.

`Cc1ccccc1C(O)C1C=CC2C(=O)N(C)C(=O)C2N1N(c1ccccc1)c1ccccc1` (stereo unspecified) returned a composite z-score of 0.0459.

Compound `O=C(CS)NCCCCCCNC(=O)[C@H]1C[C@H]2C(=O)N[C@@H](Cc3ccccc3)C(=O)N2[C@H]1c1ccc(O)cc1` came in with a composite z-score of 0.333.

As for `C=CCN1Cc2ccccc2[C@H]2OC(c3ccc(OCCCO)cc3)=N[C@@]2(CC=C)C1=O`, the composite z-score stood at 1.42.

`CO[C@]12C=C(Br)[C@@H](C[C@@H]1c1cccc(C)c1)[C@@]1(CO1)C2=O` had a composite z-score of 0.261.

`C=CC[C@]1(C(=O)O)COC(c2ccc(OCCCO)cc2)=N1`: the composite z-score turned out to be 0.406.

With `CCOC(=O)[C@H]1[C@@H]2C(=O)N3CCC[C@H]3[C@H](O[Si](C(C)C)(C(C)C)C(C)C)[C@H]2C=C2CCN(S(=O)(=O)c3ccc(C)cc3)C[C@H]21`, the composite z-score worked out at 0.766.

Turning to `CN(C)CCCCNC(=O)[C@@H]1C[C@@H]2C(=O)N[C@@H](Cc3ccccc3)C(=O)N2[C@@H]1c1cccc(OCCO)c1`, the composite z-score was determined as 1.26.

Turning to `C=C(C)C1CCC(C(O)C2C=CC3C(=O)N(C)C(=O)C3N2N2CCCCC2)CC1` (stereo unspecified), the composite z-score was 1.35.

For the compound `CN1C(=O)C2C=CC(C(O)c3ccccn3)N(N(c3ccccc3)c3ccccc3)C2C1=O` (stereo unspecified), the composite z-score came to 0.273.

For `CN(C)CCCNC(=O)[C@@]1(C)c2ccccc2C(=O)N(Cc2ccccc2)[C@H]1c1ccc(CO)cc1`, the composite z-score is -0.456.

As to `C=CCNC(=O)[C@@H]1[C@H]2C(=O)O[C@H](c3ccccc3)[C@H](c3ccccc3)N2[C@H](c2ccc(O)cc2)[C@@]12C(=O)N(C(=O)OCCOC)c1ccc(C#CC3(O)CCCCCC3)cc12`, the composite z-score is -1.45.

`CN(C)C(=O)[C@@]1(Cc2ccccc2CN=[N+]=[N-])N=C(c2ccc(OCCCO)cc2)O[C@H]1c1ccccc1CN=[N+]=[N-]`: the composite z-score was -0.0464.

As for `O=C1O[C@@H](c2ccccc2)[C@@H](c2ccccc2)N2[C@@H](c3ccc(O)cc3)[C@]3(C(=O)Nc4ccc(C#CC5=CCCCC5)cc43)[C@@H](C(=O)NC[C@H](O)c3ccccc3)[C@H]12`, the composite z-score came out at 1.42.

Regarding `CC(C)(C)OC(=O)CC[C@]1(C(=O)NCc2ccccc2)N=C(c2ccc(OCCCO)cc2)O[C@H]1c1ccccc1CN=[N+]=[N-]`, the composite z-score turned out to be 1.37.

Take `CC(C)C[C@@H]1NC(=O)[C@@H]2C[C@H](C(=O)NCCCCN(C)C)[C@H](c3cccc(OCCO)c3)N2C1=O`: the composite z-score is -0.135.
